# Data published in PubChem BioAssay.
# The source made the active and inactive calls.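 How the source made its calls, unless noted: active means hit in primary screen, with calcium signal over 5 SD above buffer well mean in both duplicates; inactive means the rest.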
# Assay: calcium flux activation in mu-opioid HEK293 cells, confirmation, counter-screen for TRPC4 activator project, cell-based, HEK293 mu-opioid receptor line (AID 449723);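 further: counter screen cells carry the mu-opioid receptor alone and lack TRPC4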
# Conditions: Fluo-4 calcium fluorescence, at 10 µM; stronger effect = higher value
SMILES,outcome,activation
NC1=NC2(CCN(Cc3ccccc3)CC2)n2c(nc3ccccc32)N1,inactive,
COc1ccc(CN2CCC(N(CCc3ccccc3)Cc3ccccc3)CC2)c(OC)c1,inactive,
CCc1ccc(C(=O)c2cnc3ccc(OC)cc3c2N2CCN(CC)CC2)cc1,inactive,
S=C(NCCc1cnc[nH]1)NC1CCCC1,inactive,
O=C(NCc1ccccc1)C1=C[C@H](c2ccccc2)C[C@H](OCc2ccc(CO)cc2)O1,inactive,
Cc1ccc(OCC(=O)N(C)CCc2ccccn2)cc1,inactive,
CC(C)(C)C(=O)/C=c1\s/c(=C\c2ccc(-c3ccc([N+](=O)[O-])cc3)o2)c(=O)n1CC(=O)NC(N)=O,,68.5% (active)
NC(=O)C1CCCN(CCc2ccccc2)C1 (stereo not drawn),inactive,
Cc1cc2nc3s/c(=C/c4ccc(-c5ccccc5C(=O)O)o4)c(=O)n3c2cc1C,,136% (active)
COc1ccc(CNCc2cn(-c3cccc(F)c3)nc2-c2ccc(C)o2)cc1,,12.4% (active)
CN(C)C(CNc1ccc(C(F)(F)F)cn1)c1ccccc1 (stereo not drawn),inactive,
CN(C)C(CNC(=O)c1cccc(S(=O)(=O)N(C)C)c1)c1ccccc1 (stereo not drawn),inactive,
CCCc1c(O)nc(SCCN(CC)CC)[nH]c1=O,inactive,
CCC(=O)N1CCc2cc(Br)cc(S(=O)(=O)NCCCN(CC)Cc3ccccc3)c21,inactive,
Cc1ccc(Cn2c(SCCN3CCCCC3)nc3c2c(=O)n(C)c(=O)n3C)cc1,inactive,
O=C(O)C1C2C=CC(C2)C1C(=O)N1CCN(C/C=C/c2ccccc2)CC1 (stereo not drawn),inactive,
COc1ccc(C)c(NC(=O)NCCc2cnc[nH]2)c1,inactive,
OCCC1CN(Cc2ccccc2-c2ccco2)CCN1Cc1ccccc1 (stereo not drawn),inactive,
COc1ccc(CCN(C)C(=O)C2CCCN(C3CCN(Cc4ccccc4)CC3)C2)cc1OC (stereo not drawn),inactive,
CCOc1ccc(S(=O)(=O)Nc2cccc(C(=O)NCC(c3ccccc3)N(C)C)c2)cc1 (stereo not drawn),inactive,

SMILES,outcome,activation
Cc1cc(C)cc(NC(=S)N2CCN(c3ncc(C(F)(F)F)cc3Cl)CC2)c1,inactive,
COc1ccc(C(CNC(=O)c2cccc(Br)c2)N2CCCC2)cc1 (stereo not drawn),inactive,
CC(C)n1cnc2c(N(C)c3ccccc3)nc(N(CCN(C)C)Cc3ccccc3)nc21,inactive,
Cc1cccn2c(CNCCc3ccccn3)c(C(=O)N3CCOCC3)nc12,inactive,
Cc1ccc(C)c(-n2cc(CNCCCn3cccn3)c(-c3ccccc3)n2)c1,inactive,
Cc1csc2c(N3CCN(C(=O)Nc4ccc(OC(F)(F)F)cc4)CC3)ncnc12,inactive,
CN(CCc1ccccn1)C(=S)Nc1cccc(S(=O)(=O)N(C)C)c1,inactive,
Cc1ccc(NC(=S)NC2CC3CCC(C2)N3Cc2ccco2)c(C)c1 (stereo not drawn),inactive,
COc1cc2c(cc1OC)C(C)N(C(=O)C(NC(=O)c1ccccc1)C(C)C)CC2 (stereo not drawn),inactive,
O=C(NC1CC1)C1=C[C@H](c2csc3ccccc23)C[C@H](OCc2ccc(CO)cc2)O1,inactive,
Clc1ccc2nc(N3CCNCC3)nc(-c3ccccc3)c2c1,,12.1% (active)
COc1ccc(C(CNC(=O)/C=C/c2c(Cl)nc3ccccn23)N(C)C)cc1 (stereo not drawn),inactive,
CC(=O)n1cc([C@H]2C=C(C(=O)NCc3ccccc3)O[C@@H](OCc3ccc(CO)cc3)C2)c2ccccc21,inactive,
CCCn1ncc(CN2CCC(n3nccc3NC(=O)CCc3ccccc3)CC2)c1C,inactive,
CC(=O)NC(CC(=O)NCC(c1ccco1)N(C)C)c1ccccc1 (stereo not drawn),inactive,
COc1ccc(C(=O)NNC(=S)NC(=O)c2cccs2)cc1,inactive,
COCCn1nnnc1C(c1cc2ccc(OC)cc2[nH]c1=O)N1CCN(C2CCCCC2)CC1 (stereo not drawn),inactive,
O=C(c1sc2ccccc2c1Cl)N(Cc1ccccc1)C1CCS(=O)(=O)C1 (stereo not drawn),inactive,
O=c1c(Cc2ccc(F)cc2)c(O)ccn1CCc1cnc[nH]1,inactive,

# Assay: calcium flux enhancement in mu-opioid HEK293 cells, confirmation, counter-screen for TRPC4 allosteric potentiator project, cell-based, HEK293 mu-opioid receptor line (AID 449724;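 active means calcium signal rise more than 3 SD above the low-dose agonist control mean, in both duplicate plates and the primary screen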;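 further: HEK293 cells carrying mu-opioid receptor only with no TRPC4 channel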)
# Conditions: Fluo-4 calcium flux, at 10 µM, compound added before EC20 DAMGO stimulus; stronger effect = higher value
SMILES,outcome,activation
NC1=NC2(CCN(Cc3ccccc3)CC2)n2c(nc3ccccc32)N1,inactive,
COc1ccc(CN2CCC(N(CCc3ccccc3)Cc3ccccc3)CC2)c(OC)c1,inactive,
CCc1ccc(C(=O)c2cnc3ccc(OC)cc3c2N2CCN(CC)CC2)cc1,inactive,
S=C(NCCc1cnc[nH]1)NC1CCCC1,inactive,
O=C(NCc1ccccc1)C1=C[C@H](c2ccccc2)C[C@H](OCc2ccc(CO)cc2)O1,inactive,
Cc1ccc(OCC(=O)N(C)CCc2ccccn2)cc1,inactive,
CC(C)(C)C(=O)/C=c1\s/c(=C\c2ccc(-c3ccc([N+](=O)[O-])cc3)o2)c(=O)n1CC(=O)NC(N)=O,,1220% (active)
NC(=O)C1CCCN(CCc2ccccc2)C1 (stereo not drawn),inactive,
Cc1cc2nc3s/c(=C/c4ccc(-c5ccccc5C(=O)O)o4)c(=O)n3c2cc1C,inactive,
COc1ccc(CNCc2cn(-c3cccc(F)c3)nc2-c2ccc(C)o2)cc1,inactive,
CN(C)C(CNc1ccc(C(F)(F)F)cn1)c1ccccc1 (stereo not drawn),inactive,
CN(C)C(CNC(=O)c1cccc(S(=O)(=O)N(C)C)c1)c1ccccc1 (stereo not drawn),inactive,
CCCc1c(O)nc(SCCN(CC)CC)[nH]c1=O,inactive,
CCC(=O)N1CCc2cc(Br)cc(S(=O)(=O)NCCCN(CC)Cc3ccccc3)c21,inactive,
Cc1ccc(Cn2c(SCCN3CCCCC3)nc3c2c(=O)n(C)c(=O)n3C)cc1,inactive,
O=C(O)C1C2C=CC(C2)C1C(=O)N1CCN(C/C=C/c2ccccc2)CC1 (stereo not drawn),inactive,
COc1ccc(C)c(NC(=O)NCCc2cnc[nH]2)c1,inactive,
OCCC1CN(Cc2ccccc2-c2ccco2)CCN1Cc1ccccc1 (stereo not drawn),inactive,
COc1ccc(CCN(C)C(=O)C2CCCN(C3CCN(Cc4ccccc4)CC3)C2)cc1OC (stereo not drawn),inactive,
CCOc1ccc(S(=O)(=O)Nc2cccc(C(=O)NCC(c3ccccc3)N(C)C)c2)cc1 (stereo not drawn),inactive,

SMILES,outcome,activation
Cc1cc(C)cc(NC(=S)N2CCN(c3ncc(C(F)(F)F)cc3Cl)CC2)c1,inactive,
COc1ccc(C(CNC(=O)c2cccc(Br)c2)N2CCCC2)cc1 (stereo not drawn),inactive,
CC(C)n1cnc2c(N(C)c3ccccc3)nc(N(CCN(C)C)Cc3ccccc3)nc21,inactive,
Cc1cccn2c(CNCCc3ccccn3)c(C(=O)N3CCOCC3)nc12,inactive,
Cc1ccc(C)c(-n2cc(CNCCCn3cccn3)c(-c3ccccc3)n2)c1,inactive,
Cc1csc2c(N3CCN(C(=O)Nc4ccc(OC(F)(F)F)cc4)CC3)ncnc12,inactive,
CN(CCc1ccccn1)C(=S)Nc1cccc(S(=O)(=O)N(C)C)c1,inactive,
Cc1ccc(NC(=S)NC2CC3CCC(C2)N3Cc2ccco2)c(C)c1 (stereo not drawn),inactive,
COc1cc2c(cc1OC)C(C)N(C(=O)C(NC(=O)c1ccccc1)C(C)C)CC2 (stereo not drawn),inactive,
O=C(NC1CC1)C1=C[C@H](c2csc3ccccc23)C[C@H](OCc2ccc(CO)cc2)O1,inactive,
Clc1ccc2nc(N3CCNCC3)nc(-c3ccccc3)c2c1,inactive,
COc1ccc(C(CNC(=O)/C=C/c2c(Cl)nc3ccccn23)N(C)C)cc1 (stereo not drawn),inactive,
CC(=O)n1cc([C@H]2C=C(C(=O)NCc3ccccc3)O[C@@H](OCc3ccc(CO)cc3)C2)c2ccccc21,inactive,
CCCn1ncc(CN2CCC(n3nccc3NC(=O)CCc3ccccc3)CC2)c1C,inactive,
CC(=O)NC(CC(=O)NCC(c1ccco1)N(C)C)c1ccccc1 (stereo not drawn),inactive,
COc1ccc(C(=O)NNC(=S)NC(=O)c2cccs2)cc1,inactive,
COCCn1nnnc1C(c1cc2ccc(OC)cc2[nH]c1=O)N1CCN(C2CCCCC2)CC1 (stereo not drawn),inactive,
O=C(c1sc2ccccc2c1Cl)N(Cc1ccccc1)C1CCS(=O)(=O)C1 (stereo not drawn),inactive,
O=c1c(Cc2ccc(F)cc2)c(O)ccn1CCc1cnc[nH]1,inactive,
